Screening data (PubChem)
Vif-A3F inh: qHTS for Inhibitors of Vif-A3F Interactions: qHTS; HeLa A3F-eYFP + Vif (tagged APOBEC3F with the HIV-1 protein that degrades it), YFP fluorescence increase; Potency, µM (series often up to 46.1 µM), without a hit: top-dose activity, negative = active; AID 602313, 2012; actives 0.2% (n = 390,000); also: % of control where 0% means no effect; nearly all actives have a fitted effect of over 65% in size
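HeLa cells stably expressing A3F-eYFP plus Vif, plated and incubated overnight at 37 deg C, then exposed to compounds overnight at 37 deg C. Blocked degradation read as raised yellow fluorescence (Ex 488/Em 500-530).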
PINK1 modulator: A Quantitative High throughput Screen to Identify Chemical Modulators of PINK1 Expression. actives 0.2% (n = 410,000). Potency, µM (doses to about 76.6 µM), for the others: at the top dose activation (PINK1 increase), actives largely listed as activators. AID 624263, 2012. PINK1 immunofluorescence, high-content cytometry, 24 h; active = well fitted activation curve with a large enough effect; inconclusive = small, poorly fitted or top-dose-only effect; cell line not stated here; also: % of control where 0% means no effect; nearly all actives have a fitted effect of over 65% in size
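Decision-based qHTS: stable cells, 24 h exposure to five compound concentrations, CCCP as control. Fixed cells stained for PINK1 plus nuclear, mitochondrial and cell markers, cytometer read.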
Epigenetic reg: Quantitative High-Throughput Screen for Regulators of Epigenetic Control. murine LDR cells, GFP reporter derepression, 30 h. actives 0.2% (n = 280,000). Potency, µM (highest dose often 53.9 µM), without a hit: at the highest dose GFP activation, hits mostly activators; also: % of control where 0% means no effect; nearly all actives have a fitted effect of over 60% in size
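Derepression of a silenced CMV-GFP reporter in murine LDR cells is scored by enumerating GFP-positive cells with a laser-scanning microplate cytometer after 30 hours of treatment at 37 C.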
Vif-A3G inh: qHTS for Inhibitors of Vif-A3G Interactions: qHTS | DNA dC->dU-editing enzyme APOBEC-3G (Homo sapiens), Q9HC16 | HeLa A3G-eYFP + Vif (tagged APOBEC3G with the HIV-1 protein that degrades it), YFP fluorescence, overnight | Potency, µM (highest dose often 46.1 µM), inactives show top-dose activity, negative = active, usual class: inhibitors | actives 0.076% (n = 410,000) | AID 602310, 2012; also: % is scaled to controls: 0 for no effect and ±100 for the full control effect; nearly all actives have a fitted effect of over 60% in size
Target sequence (Q9HC16 whole entry, looked up): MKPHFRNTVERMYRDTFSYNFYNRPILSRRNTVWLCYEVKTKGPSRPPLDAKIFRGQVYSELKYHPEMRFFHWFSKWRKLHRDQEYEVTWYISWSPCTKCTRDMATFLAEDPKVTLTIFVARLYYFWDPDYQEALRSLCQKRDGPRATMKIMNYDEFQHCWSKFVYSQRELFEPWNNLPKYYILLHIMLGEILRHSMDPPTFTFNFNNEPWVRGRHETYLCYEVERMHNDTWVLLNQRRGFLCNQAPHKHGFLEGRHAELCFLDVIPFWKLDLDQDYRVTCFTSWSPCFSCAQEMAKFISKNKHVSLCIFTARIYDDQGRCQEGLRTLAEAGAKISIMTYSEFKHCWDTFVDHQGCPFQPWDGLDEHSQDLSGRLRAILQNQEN
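Read-out is eYFP fluorescence (Ex 488/Em 500-530) from Vif-expressing HeLa A3G-eYFP cells; more signal means A3G escaped Vif-mediated degradation. Cells plated overnight, compound pinned in, incubated overnight at 37 deg C.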
Numbers without * were called inactive; i = inactive; ? = inconclusive; / = no result given; ! = repeats disagree. Shown are actives, neighbours in structure and some others; about 0.52% of the full set was active somewhere. Unless noted, calls follow the shape of the dose curve; as a rule, active = well fitted curve in the direction sought with a large enough effect; inconclusive = small, poorly fitted or top-dose-only effect, or another doubt; inactive = no such curve, though single readings can be large; an effect the other way counts as inactive or inconclusive. Potency is read from the fitted curve at half-maximal effect.

SMILES | Vif-A3F inh | PINK1 modulator | Epigenetic reg | Vif-A3G inh
CCOC(=O)/C(C#N)=N/Nc1ccccc1OC | ? | ? | 2.7% | -20.3%
COC(=O)c1ccccc1SC(CC(=O)c1ccccc1)c1ccc(F)cc1 (stereo not given) | -6.0% | -3.4% | 22.4µM* | -6.9%
C=CCSc1nnc(C)c(/C=C/Nc2ccc(Cl)cc2)n1 | 25.1µM* | 2.5% | ? | ?
CCCCCCN1C[C@@H](n2cc(-c3ccc(F)cc3)nn2)[C@H](O)C[C@@H]1c1ccc(Cl)cc1 | -14.8% | ? | / | -21.0%
CCOc1ccc(CNC(=O)c2ccccc2NC(=O)c2nsc3ccccc23)cc1 | 7.94µM* | 0.9% | 8.7% | -11.5%
COc1ccc(OC)c(CN2CCCC(c3nc(-c4ccncc4)ncc3-c3ccccc3C)C2)c1 (stereo not given) | / | 0.8% | / | /
COc1cc(/C=C2\SC(=O)N(CCNC(=O)c3sc4cc(F)ccc4c3Cl)C2=O)cc(OC)c1OC | -4.2% | 4.9% | 17.8µM* | -5.5%
COc1ccc(Nc2nc3ccccc3nc2NS(=O)(=O)c2ccc(C)cc2)c(OC)c1 | ? | -5.3% | 4.6% | -2.2%
Oc1c(CN2CCOCC2)cc(COCc2ccccc2)c2cccnc12 | ? | -0.8% | 3.98µM* | -9.7%
COc1cc(/C=C2\SC(N)=NC2=O)cc(Br)c1O | ? | -0.6% | / | 11.2µM*
CSc1cccc(NC(=O)c2cc3c(COC(C)=O)cnc(C)c3oc2=O)c1 | 10µM* | 1.2% | 2.7% | ?
Cc1ccc(NC(C(=O)c2ccccc2)c2ccccc2)cc1 (stereo not given) | -4.3% | 35.5µM* | / | -7.0%
COC(=O)c1cc(NC(=O)c2ccccc2)c(=O)oc1/C=C/Nc1ccc(Oc2ccccc2)cc1 | 8.91µM* | 8.2% | ? | ?
Cc1ccc(C(=O)N2CCOc3ccc(CN4CCN(Cc5ccccn5)CC4)cc3C2)cc1 | / | 0.2% | / | /
CN1/C(=C\C=C2/SC(=S)NC2=O)C(C)(C)c2ccccc21 | ? | ? | ? | 7.94µM*
COC(=O)C1C2CC3c4[nH]c5cc(OC)ccc5c4CCN3CC2CC(OC(=O)CC(C)=O)C1OC (stereo not given) | 25.1µM* | ? | / | ?
Cc1ccc(NC(=S)Nc2ccc(C(C)C)cc2)cc1S(=O)(=O)N1CCCCCC1 | 0.7% | 11.2µM* | 0.9% | 4.0%
O=C(Nc1ccccc1N1CCOCC1)c1ccccc1NS(=O)(=O)c1ccc(F)cc1 | 5.6% | 1.8% | -0.8% | -0.9%
O=[N+]([O-])c1ccc(O)c(/C=N\N=C2c3ccccc3-c3ccccc32)c1 | -13.2% | 10µM* | -1.1% | -19.6%
COC(=O)c1sccc1NC(=S)Nc1cc(C)cc(C)c1 | 25.1µM* | 5.2% | -1.0% | 1.0%
COc1ccccc1-c1ccnc(-n2ncc(C(=O)NCC3(N4CCOCC4)CCCC3)c2C)n1 | / | 0.9% | / | /
CSc1ccc(C(=O)N2CCc3c(cnc(C)c3CNC(=O)c3cncs3)C2)cc1 | / | -0.4% | / | /
CC(C)(C)Nc1nc2cc([N+](=O)[O-])ccc2o1 | -5.2% | 6.3% | -1.2% | 0.9%
COc1ccc([C@H]2O[C@@H](c3ccc(OC)c(OC)c3)[C@H](C)[C@@H]2C)cc1OC | / | / | -1.1% | /
COc1ccccc1C=NN=C(NN=Cc1ccccc1OC)NN=Cc1ccccc1OC | 11.1% | 28.2µM* | / | -4.4%
SMILES | Vif-A3F inh | PINK1 modulator | Epigenetic reg | Vif-A3G inh
CCCN1C(=O)/C(=C\C=C2/Sc3ccccc3N2CC)SC1=S | / | / | 0.2% | /
CC[N+](C)(C)c1ccc(/C=C/c2ccncc2)cc1 | / | / | / | 10µM*
O=C(NCc1cc(C(F)(F)F)ccc1Cl)c1cccc2c1C(=O)c1ccc(N3CCOCC3)cc1S2(=O)=O | 10µM* | ? | / | 2.9%
CC(C)N1CCc2c(sc(NC(=O)c3ccc(S(=O)(=O)N4CCOCC4)cc3)c2C#N)C1 | 12.6µM* | 1.8% | 3.8% | -23.2%
COc1cccc(-c2ccc3c(N)c(C(=O)c4ccc(Cl)cc4)sc3n2)c1 | ? | 1.6% | ? | 10µM*
CCOc1ccc(NC(=O)c2cc(=O)c3ccc(C)c(C)c3o2)cc1 | ? | 2.3% | 20µM* | -6.7%
Cc1cc(-c2cc(F)cc3c2OC(CNC(=O)CCn2cncn2)C3)ccc1F (stereo not given) | / | -0.6% | / | /
CS(=O)(=O)Nc1ccc(C2=NN(S(C)(=O)=O)C(c3ccc4nccnc4c3)C2)cc1 (stereo not given) | 22.4µM* | 15.2% | -0.1% | ?
CCN1CCc2c(sc(NC(=O)c3ccc(S(=O)(=O)N(C)c4ccccc4)cc3)c2C(=O)NC)C1 | 11.2µM* | 1.0% | / | ?
CCOc1ccccc1NC(=O)c1cc(C(=O)c2cc(Br)ccc2O)coc1=N | 3.0% | ? | 1.4% | -14.1%
CCc1nc2cc(C(=O)N3CCCN(C=O)CC3)cc(NC(=O)c3ccccc3OC)c2n1C | / | -0.7% | / | /
Cc1ccc(/C=C2/Sc3ccc(C(=O)NCc4ccccn4)cc3NC2=O)cc1 | ? | 28.2µM* | / | -8.0%
Cc1cc(C)n(-c2cccc(C(=O)NCC3Cc4cccc(-c5ccccn5)c4O3)c2)n1 (stereo not given) | / | -0.3% | / | /
Cc1csc(NC(=O)c2ccccc2O)n1 | -3.2% | 6.3% | -0.7% | -3.2%
COc1cc(=O)n2c(c1C(=O)N(C)Cc1cscn1)CCN(Cc1c(C)[nH]c3ccccc13)CC2 | / | 1.3% | / | /
CC1CN(CC(=O)NCC2(N3CCOCC3)CCCC2)Cc2cc(Cl)ccc2O1 (stereo not given) | / | -0.4% | / | /
CCN(CC)S(=O)(=O)c1ccc(N2CCCCC2)c(NC(=O)/C(C#N)=C/c2ccc(OC)cc2)c1 | -1.3% | -0.8% | 2.2% | 0.0%
Cc1ccc(C)c(CN2C[C@H](Sc3nc4ccccc4[nH]3)C[C@H]2C(=O)N2CCCN(C)CC2)c1 | / | -1.1% | / | /
CCS(=O)(=O)N1CCc2cc(C(=O)N3CCN(c4cccc(C(F)(F)F)c4)CC3)ccc21 | -6.2% | 0.4% | -5.8% | 12.6µM*
COc1ccc(NC(=O)c2cc3cc(OC)ccc3oc2=O)cc1 | -2.1% | 25.1µM* | / | -4.8%
COc1ccc(C)cc1NC(=O)N1CCN(c2nnc(C)c3c(C)n(-c4ccccc4)nc23)CC1 | / | 28.2µM* | 4.0% | /
Cc1cc(=O)[nH]c(SCC(=O)Nc2ccc(Br)cc2)c1C#N | -3.0% | 15.8µM* | -1.0% | -6.6%
COCCNC(=S)N/N=C(\C)c1ccc(OC(F)F)cc1 | 25.1µM* | -1.0% | 0.0% | -0.6%
CCCCCc1c(CC)ncn1CCc1ccccc1OC | / | 31.6µM* | / | /
CCn1c2ccccc2c2cc(NC(=O)c3cc(C)on3)ccc21 | 0.7% | 2.2% | -0.6% | -18.5%
COc1ccc(C2NN=C(c3c[nH]c4ccccc34)C2O)cc1 (stereo not given) | 22.4µM* | 3.5% | / | ?
Cc1ccc(C(=O)Nc2cccc(-c3nc(CNC(=O)c4ccc(F)cc4Cl)c(C)o3)c2)s1 | / | -0.3% | / | /
Cc1ccc(/C=C2\CCC3=C2OC(N)=C(C#N)C3c2ccc(C)cc2)cc1 (stereo not given) | ? | ? | 11.2µM* | ?
